NS1 function inh: blocks influenza NS1 protein function. Potency, µM (highest dose often 46.1 µM), inactives show top-dose activity, positive = more growth. actives 0.4% (n = 270,000); calls by dose curve; note: actives are rising curves; nearly all actives have a fitted effect of over 50% in size
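Growth recovery, yeast-based: influenza A NS1 expressed in S. cerevisiae causes slow growth, and suppressors are detected by OD600. The parent strain without NS1 is used as positive control.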
Pf growth 48h: P. falciparum growth inhibition at 48 hours (one generation); P. falciparum luciferase growth in erythrocytes, 48 h; Potency, µM (titrated, usually from 28.7 µM), for the others: at the highest dose activity change, negative = inhibition, most hits filed as inhibitors; actives 5.9% (n = 310,000); AID 504832; note: % is set by controls: 0 for no effect and ±100 for the full control effect
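Luciferase-expressing P. falciparum in infected erythrocytes (2% hematocrit, 0.1% parasitemia final) in RPMI 1640/0.5% Albumax were exposed to compound for 48 hours at 37 C, 5% CO2; growth read as luminescence.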
Pf growth 96h: inhibits malaria parasite growth, 96 h; P. falciparum luciferase reporter growth, 96 h; Potency, µM (doses to about 28.7 µM), inactives show at the highest dose activity change, negative = inhibition, hits mostly inhibitors; actives 6.9% (n = 320,000); AID 504834; note: % is set by controls: 0 for no effect and ±100 for the full control effect
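Plates of compound plus infected erythrocytes (2% hematocrit, 0.05% parasitemia final) incubate 96 hours, 37 C, 5% CO2. Detection reagent added; reduced luminescence from the parasites' luciferase reporter flags inhibition.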
RE007 growth inh: less growth of the S. pombe RE007 Vpr strain; S. pombe RE007 Vpr strain, BacTiter-Glo ATP luminescence, 24 h; Potency, µM (doses to about 92.2 µM), for inactives: at the highest dose activity change, negative = less growth, most hits filed as inhibitors; actives 0.21% (n = 360,000); AID 651644; active = well fitted falling curve with a large enough effect; inconclusive = small, poorly fitted or top-dose-only effect; inactive = no such curve, though single readings can be large or run the other way; note: % is set by controls: 0 for no effect and ±100 for the full control effect; nearly all actives have a fitted effect of over 50% in size
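Fission yeast RE007 carrying one integrated HIV-1 vpr copy, seeded at OD 0.01 in PMG+AL medium with 23 nL pinned compound. Grown 24 h at 30 degrees; viability read by BacTiter-Glo luminescence after 5 min.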
SARS PLP yeast: SARS-CoV PLP inhibition in yeast. S. cerevisiae expressing SARS-CoV PLpro, growth rescue. Potency, µM (doses to about 32.9 µM), without a hit: top-dose activity, positive = growth rescue, most hits filed as activators. actives 0.19% (n = 330,000); calls by dose curve; note: 0% is about no effect; nearly all actives have a fitted effect of over 55% in size
Starred values were filed as active, the others as inactive; ? = inconclusive; / = no result given. Hits are enriched below; roughly 9.5% of the tested compounds scored in any of these assays. Unless noted, calls come from the whole dose curve; as a rule, active = well fitted inhibition curve with a large enough effect; inconclusive = small, poorly fitted or top-dose-only effect, or another doubt; inactive = no such curve, though single readings can be large or run the other way. Potency is the fitted concentration of half-maximal effect.

SMILES | NS1 function inh | Pf growth 48h | Pf growth 96h | RE007 growth inh | SARS PLP yeast
CCn1c(COc2ccccc2)nnc1SCC(=O)Nc1ccc(N2CCOCC2)cc1 | 2% | ? | -1% | -2% | -1%
COc1ccccc1Oc1ccc(S(=O)(=O)N2CCCC2)cc1 | -15% | -3% | -11% | -5% | -8%
O=C(CCc1c[nH]c2ccccc12)N[C@@H](Cc1c[nH]c2ccc(O)cc12)C(=O)O | 5% | 3.7µM* | 4.7µM* | -8% | 1%
COCCn1c(=O)[nH]c2cc(C(=O)Nc3cccc(C(C)=O)c3)ccc2c1=O | 12% | -9% | 2% | -26% | 6%
CCCOc1ccc(CN(CCO)CCO)cc1[N+](=O)[O-] | 20% | ? | ? | -1% | -16%
C#CCOCCOCCOCCNc1nc(N2CCN(C(=O)[C@H](Cc3ccc(O)cc3)n3cc([C@@H](N)C(C)CC)nn3)CC2)nc(N2CCN(C(=O)[C@H](Cc3cc4ccccc4[nH]3)n3cc([C@@H](N)CC(C)C)nn3)CC2)n1 (stereo partly drawn) | 6% | 2.9µM* | ? | 17% | -1%
CCOC(=O)c1oc2ccccc2c1CN1CCCCC1 | / | 23% | ? | 5% | 1%
CCC1(CCSC(=N)N)C(=O)NC(=O)NC1=O | -5% | / | / | / | /
CCN(CC)S(=O)(=O)c1ccc2[nH]cc(C(=O)NCCCN3CCCCC3C)c(=O)c2c1 (stereo not drawn) | -5% | 10µM* | / | -4% | 27%
O=C(Nc1ccc(S(=O)(=O)Nc2ncccn2)cc1)c1nn(Cc2ccccc2)c(=O)c2ccccc12 | 6% | 1.9µM* | ? | -8% | 2%
CC(C)(C)n1ncc2c(=O)n(CC(=O)N3CCc4ccccc43)cnc21 | 5% | 20% | ? | -11% | 0%
O=c1cc(CN2CCCCCC2)nc2sccn12 | 4% | 11% | ? | -21% | 1%
CCOC(=O)c1c(NC(=S)Nc2ccccc2)sc2c1CCN(CC)C2 | -6% | 6.6µM* | 58% | -7% | -21%
CN(Cc1nc2ccccc2c(=O)[nH]1)CC(O)COCc1ccco1 (stereo not drawn) | 5% | -7% | 6.6µM* | 5% | 2%
O=C(O)c1cccc(N2C(=O)CSC2=S)c1 | 1% | / | 5.9µM* | 20% | -1%
CCOC(=O)[C@]12CCCC=C1N(Cc1ccccc1)C(=O)[C@H](CC(=O)N1CCCCCC1)C2 | / | / | / | 12% | /
CCOC(=O)CC(=O)CSc1ccc2nnc(-c3cccc(F)c3)n2n1 | 25% | 7.4µM* | 7% | -2% | -6%
COc1ccc(C(c2nnnn2C2CCCCC2)N2CCN(c3ccc(OC)cc3)CC2)cc1 (stereo not drawn) | -8% | 12µM* | / | 29% | -8%
Cc1ccc(C)c(OCc2cc(C(=O)NC3CCOC(C)(C)C3)no2)c1 (stereo not drawn) | 10% | -3% | 10µM* | 1% | -2%
COc1cccc(-c2nc(C(=O)NCC3CCCO3)cc3c2[nH]c2ccccc23)c1 (stereo not drawn) | -55% | ? | 8.3µM* | -9% | -30%
Cn1c(=O)n(C)c2cc(N3CCOCC3)c(NC(=O)c3ccc(F)cc3)cc21 | 2% | ? | 9.3µM* | 3% | -1%
CCc1c(C)sc(NC(=O)CC#N)c1C#N | 3% | -2% | 0.83µM* | 13% | 0%
Cn1nnnc1SCC(=O)Nc1ccccc1Cc1ccccc1 | -2% | -4% | 30% | 12% | -3%
COc1ccc(CCNC(=O)CNC(=O)Cn2ccc3ccccc3c2=O)cc1OC | 0% | 0% | -6% | -3% | 1%
c1ccc(CCn2nnnc2C(c2cccnc2)N2CCOCC2)cc1 (stereo not drawn) | / | -14% | 2.6µM* | 1% | 1%
NS(=O)(=O)c1cccc(C(=O)N2CCCc3ccccc32)c1 | / | / | / | -7% | /
CN[C@@H]1NC(=O)c2ccccc2N1Cc1ccc(F)cc1 | -4% | / | / | / | /
CCOC(=O)C(N)CSC1CC(=O)N(c2ccc(C(=O)OC)cc2)C1=O (stereo not drawn) | -7% | 54% | 5.2µM* | -2% | ?
COc1ccc2[nH]c(C)c(C(=O)CN3CCN(C(=O)c4ccco4)CC3)c2c1 | 9% | ? | / | -8% | 0%
Cc1cc(C)nc(NC(=O)c2ccc(COc3ccccc3Cl)cc2)c1 | / | -5% | 9.3µM* | -23% | -1%
